In PubChem BioAssay AID686959 (The Scripps Research Institute Molecular Screening Center, 2013):
The source made the active and inactive calls. Cut-off not given; nearly all actives show IC50 up to about 8.1 µM.

Assay: small molecules binding CAG repeat RNA – biochemical, fluorescence, dose response (AID 686959)
Details: r(CAG) RNA repeat binding

Row | Compound | IC50
1 | O=C(O)c1ccc(N2C(=O)CC(SC(=NCc3ccc4c(c3)OCO4)Nc3ccc(F)cc3)C2=O)cc1 (stereo not drawn) | 2890 nM (active)
2 | Cc1noc(NS(=O)(=O)c2ccc(NC(=O)COc3ccc(Cl)cc3Cl)cc2)c1C | 2830 nM (active)
3 | C=CCOc1c(OC)cc(/C=N/Nc2cccc(C(=O)O)c2)c(Br)c1Br | 2280 nM (active)
4 | CCCOc1cccc(C2C(C(=O)c3ccc(C)o3)=C(O)C(=O)N2c2nc(C)c(C(C)=O)s2)c1 (stereo not drawn) | 4060 nM (active)
5 | CC1=NN(C(N)=S)C(=O)C1N=Nc1c(Br)cc(Br)cc1Br (stereo not drawn) | 5730 nM (active)
6 | CC(=O)C1=C(O)C(=O)N(c2cc(C(C)(C)C)on2)C1c1ccc(Br)cc1 (stereo not drawn) | 2490 nM (active)
7 | C/C(=N\N=C(/N)SC1CC(=O)N(c2cccc(Cl)c2)C1=O)c1cccs1 (stereo not drawn) | 5190 nM (active)
8 | COc1ccc2nc(N3C(=O)C(O)=C(C(=O)c4ccco4)C3c3ccc(OC)c(OC)c3)sc2c1 (stereo not drawn) | 2040 nM (active)
9 | N#CC(C#N)=C(Nc1ccc(F)cc1)SCc1cccc(Br)c1 | 7570 nM (active)
10 | CC1=C(C#N)c2nc(N)c(C#N)c(C)c2/C1=C\c1ccc(-c2ccccc2C(=O)O)o1 | 2570 nM (active)
11 | N#C/C(C(=O)Nc1ccc(Cl)cc1)=C(/S)Nc1ccccc1 | 6140 nM (active)
12 | CC(C)c1ccc(C2c3[nH]c4ccccc4c3C[C@H]3C(=O)N(c4ccccc4C(=O)N4CCC[C@H]4C(=O)O)C(=O)N23)cc1 (stereo partly drawn) | 3350 nM (active)
13 | N#CC1=C(S)N(c2ccccc2)C(c2ccc(-c3cc(Cl)ccc3Cl)o2)NC1=O (stereo not drawn) | 1470 nM (active)
